High-throughput results deposited in PubChem BioAssay by Johns Hopkins Ion Channel Center.
An excerpt weighted towards active compounds, which were near 1.6% of everything screened.
KCNQ2 enhance: enhances the rat KCNQ2 potassium channel; O88943; CHO-K1 KCNQ2, FluxOR thallium flux fluorescence; stronger effect = higher value; B-score at 10 µM; actives 0.54% (n = 310,000); AID 2239;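 active = fluorescence ratio B-score at least 3 SD of library B-scores, with initial fluorescence B-score within 3 of them, cut at about 5.3 in these data; same plate scores as AID 2156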;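 also: B-score of peak minus minimum over baseline fluorescence ratio after K+ and Tl+ stimulus; positive B-score means potentiation of KCNQ2 with more thallium influx and brighter signal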
KCNQ2 block: blocks the rat KCNQ2 potassium channel | O88943 | CHO-K1 KCNQ2, FluxOR thallium flux, 20 min; stronger effect = lower value | B-score at 10 µM | actives 1.1% (n = 310,000);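 active = fluorescence ratio B-score at most minus 3 library SDs, with starting brightness B-score within 2 library SDs, cut at about -5.5 in these data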
Starred values were filed as active, the others as inactive; i = inactive; · = no result shown.

SMILES | KCNQ2 enhance | KCNQ2 block
CCOc1cc(C(=O)N2CCCN(C)CC2)cc(OCC)c1OCC | 1.1 | i
CC(C)c1ccc(/C=C2\SC(=O)N(CC(=O)NC3C=CS(=O)(=O)C3)C2=O)cc1 (stereo not given) | · | i
CCCn1nc(C(=O)NNC(=O)CCCOc2ccc(C)cc2)c2ccccc2c1=O | 0.65 | i
CC(=O)Nc1ccc(NC(=O)COc2ccc(S(=O)(=O)N3CCCC3)cc2)cc1 | 1.3 | i
C=CCN(C)CC/C=C1\c2ccccc2CSc2ccccc21 | · | i
C[C@H](NC(=O)c1ccco1)C(=O)Nc1ccc(C#N)cc1 | · | i
CN(C)CCN1C(=O)C(=O)/C(=C(/O)c2ccc(S(=O)(=O)N3CCOCC3)cc2)C1c1ccc(F)cc1 (stereo not given) | · | i
CCc1ccc(OCC(=O)NNC(=S)NC(=O)C2CCCCC2)c(Br)c1 | · | i
O=S(=O)(NCC1CCCO1)c1cnc(Cl)c(Br)c1 (stereo not given) | · | i
Cc1ccnc(NC(=O)c2ccc(S(=O)(=O)N3CCCCCC3)cc2)c1 | · | i
CC1=NOC(=O)/C1=C/c1ccc(O)cc1 | 1.9 | i
CC(=O)Nc1ccc(S(=O)(=O)Nc2nc3ccccc3nc2Nc2ccc(O)cc2)cc1 | 0.18 | i
CCOc1ccc(C(=O)N2CCN(c3cccc(C)c3C)CC2)cc1 | -5.8 | -5.8*
Clc1cccc(CN2CCN(Cc3nc(CCc4ccccc4)no3)CC2)c1 | · | i
Cn1c(SCC(=O)N2CCOCC2)nnc1-c1ccco1 | 0.13 | i
Oc1ccc(N2CCN(Cc3cc4c(cc3Br)OCCO4)CC2)cc1 | · | i
CCOC(=O)COc1ccccc1/C=C\[N+](=O)[O-] | · | i
CCOc1ncccc1C(=O)N(CC)CC(=O)NCc1ccc(Cl)cc1 | · | i
CCC(C)n1c(/C=C/c2ccccc2)nc2ccccc21 (stereo not given) | -5.7 | -5.7*
Cc1ccccc1NC(=O)c1ccc(Cn2cc([N+](=O)[O-])cn2)o1 | 0.72 | i
CCn1c(=O)c(C(=O)NCc2ccc(OC)cc2)c(O)c2ccccc21 | · | i
O=C(COC(=O)C1CCC(=O)N1)Nc1ccccc1Br (stereo not given) | 0.74 | i
CCN(CC)c1nc(C)c2c(c1C#N)CC(C)(C)OC2 | -6.7 | -6.7*
CC(=N\Nc1ccccc1)/C(=N/O)C(=O)Nc1ccccc1 | -6 | -6*
COc1ccc(Cl)cc1NC(=O)c1[nH]c(C)c(C(C)=O)c1C | 1.2 | i
SMILES | KCNQ2 enhance | KCNQ2 block
COCc1cc(C)nc(SCC(=O)Nc2ccc(N3CCOCC3)cc2)c1C#N | 0.67 | i
S=C(NCc1ccccc1)Nc1cccc2ccccc12 | 1.6 | i
O=C(Nc1ccccc1F)C(=Cc1sc(N2CCOCC2)nc1-c1ccccc1)C(=O)Nc1ccccc1F | -6.5 | -6.5*
CCOc1cc(N2CCOCC2)c(OCC)cc1NC(=O)C1CCCC1 | 4.2 | i
CC1CCC(C(C)C)C(OC(=O)Cn2c(-c3ccc(Br)cc3)[n+](C)c3ccccc32)C1 (stereo not given) | -5.6 | -5.6*
Cc1csc2nc(CNC(=O)c3cccc(C(F)(F)F)c3)cn12 | -6.2 | -6.2*
COCCn1cc(C(=O)N2CCCC(C)C2)c2c3ccccc3n(C)c2c1=O (stereo not given) | -6.6 | -6.6*
CCOc1ccccc1NC(=O)Cn1c(=O)n(-c2ccc(OC)cc2OC)c(=O)c2c(C)c(C(=O)N(CC)CC)sc21 | · | i
Cc1cc(C)c2cc(C(c3nnnn3C3CCCC3)N3CCOCC3)c(=O)[nH]c2c1 (stereo not given) | -6 | -6*
COC(=O)c1ccccc1NC(=O)c1ccc(COc2cc(C)cc(C)c2)o1 | -6.4 | -6.4*
Cc1cc(SCC(=O)c2cccs2)n2nc(C)c(-c3ccccc3)c2n1 | 6* | i
O=C(COC(=O)CNS(=O)(=O)c1ccc(F)c(F)c1F)Nc1ccc(OC(F)F)cc1 | · | i
Cc1ccccc1OCc1nc2ccccc2c(=O)n1/N=C/c1cccc([N+](=O)[O-])c1 | -6.2 | -6.2*
COc1cccc(-c2nc(CS(=O)(=O)CC(=O)NCc3ccccc3)c(C)o2)c1 | -5.9 | -5.9*
Cc1occc1C(=O)NC(C)CCc1ccccc1 (stereo not given) | 0.55 | i
COc1ccc(S(=O)(=O)NNC(=O)C23CC4CC(CC(C4)C2)C3)cc1 | · | i
Cc1ccc(S(=O)(=O)N2CCN(C(=O)COC(=O)C3CCC3)CC2)cc1 | 1.2 | i
COc1ccccc1C1CC(c2cccs2)=NN1C(=O)CCC(=O)O (stereo not given) | 0.69 | i
